The results in this text go back to PubChem BioAssay.

For assay [1], the system named is Human papillomavirus type 1a protein E7 (residues 44-93). Description: small molecules binding HPV E7 44-93 – biochemical, small-molecule microarray, residues 44-93, 635 nm fluorescence, primary screen (AID 1108).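 Also: E7 fragment applied at 1 µg/mL in TBST for 1 h at 4 C; score combines spot fluorescence with its signal to noise ratio.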 The settings on record: fluorescence 635 nm, higher = more signal.
The nature of assay [2]: hepatitis C replication reporter changes, two-sided – Huh7 cells, luciferase reporter, HCV replication inhibitor project, primary screen (AID 1109).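 Also: huh7 hepatoma cells harbouring a luciferase neomycin HCV replicon reporter; luciferase luminescence as measure of HCV replicon replication; test concentration not given here.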 The conditions noted are these: Huh7 HCV replicon luciferase reporter, 48 h; higher = more signal.
Assay [3] deals with Left-right determination factor 2 (Homo sapiens) (UniProt O00292). Description: small molecules binding LEFTY2 protein – biochemical, small-molecule microarray, 635 nm fluorescence scan, primary screen (AID 1110). The conditions noted are these: higher = more signal.
The target of assay [4] is Calmodulin-1 (Homo sapiens) (UniProt P0DP23). Description: small molecules binding calmodulin-1 with EGTA – biochemical, small-molecule microarray, Cy5-labelled CALM1, profiling panel (AID 1111).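 Also: labelled calmodulin applied in Tris saline Tween buffer holding calcium plus EGTA and DTT.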 The settings on record: Cy5-CALM1 binding fluorescence, higher = more signal.
For assay [5] the target is unchanged. The assay can be described thus: small molecules binding Ca-loaded calmodulin-1 – biochemical, small-molecule microarray, Cy5-labelled CALM1, plus calcium, artefact control for SMM control-protein annotation, profiling panel (AID 1112).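 Also: score merges spot fluorescence with signal to noise from triplicate slides.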 The settings on record: Cy5-CALM1 binding fluorescence, higher = more signal.
The nature of assay [6]: probe aWnt5a binding to arrayed compounds – biochemical, biotinylated probe, 635/667 nm fluorescence, primary screen (AID 1113).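 Also: score merges 667 nm fluorescence intensity with signal-to-noise per printed feature.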 The conditions noted are these: small-molecule microarray, higher = more signal.
Assay [7] is described as follows: probe aShh binding to arrayed compounds – biochemical, biotinylated probe, 635/667 nm fluorescence, primary screen (AID 1114).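 Also: probe is biotin-labelled aShh protein from a stem cell growth factor screen; measures binding of labelled protein to compounds printed on the slide; score merges feature fluorescence at 667 nm with signal-to-noise.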 The settings on record: small-molecule microarray, higher = more signal.
Assay [8] is described as follows: probe aNog binding to arrayed compounds – biochemical, biotinylated probe, 635/667 nm fluorescence, primary screen (AID 1115).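 Also: probe is biotinylated aNog protein used at 0.15 µg/mL for 1 h at 4 C; z-score combines 667 nm fluorescence of each spot with its signal to noise.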 The conditions noted are these: small-molecule microarray, higher = more signal.
Assay [9] addresses Torsin-1A-interacting protein 1 (Homo sapiens) (UniProt Q5JTV8). Description: compound microarray binding of lysate hLAP1 – cell lysate, small-molecule microarray, COS7 lysate, 635/667 nm fluorescence, primary screen (AID 1116). The settings on record: 635 nm fluorescence, higher = more signal.
The target in assay [10] is Alpha-bungarotoxin (Bungarus multicinctus) (UniProt P60615). The assay can be described thus: compounds binding labelled alpha-BTX control protein – biochemical, small-molecule microarray, Alexa647 label, 635/667 nm fluorescence, artefact control for SMM control protein annotation, profiling panel (AID 1117). The settings on record: alpha-BTX-A647 binding fluorescence, higher = more signal.

In another assay the target is Albumin (Bos taurus) (UniProt P02769). The assay can be described thus: compounds binding labelled BSA control protein – biochemical, small-molecule microarray, Alexa647 label, 635/667 nm fluorescence, artefact control for SMM control protein annotation, profiling panel (AID 1118).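 Also: score merges 667 nm emission intensity and signal-to-noise per printed compound spot.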 The settings on record: BSA-A647 binding, fluorescence 635 nm, higher = more signal.
Assay [11] is described as follows: probe aXIP binding to arrayed compounds – biochemical, NeuroSMM set, 635/667 nm fluorescence, primary screen (AID 1119).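 Also: probe is the protein aXip251-270 applied at 1 µg/mL to compound-printed slides; binding of probe to printed compounds measured as 667 nm fluorescence plus signal to noise.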 The conditions noted are these: small-molecule microarray, higher = more signal, called active from +8 up or from −8 down.
The nature of assay [12]: probe aNOTCH3 binding on compound microarray – biochemical, small-molecule microarray, 635/667 nm fluorescence, primary screen (AID 1120).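 Also: probe is a biotin-tagged antibody raised against NOTCH3 rather than NOTCH3 protein; score merges spot fluorescence near 667 nm with spot signal to noise.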 The settings on record: higher = more signal.
A short description of assay [13]: probe aNOTCH2 binding on compound microarray – biochemical, small-molecule microarray, 635/667 nm fluorescence, primary screen (AID 1121).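 Also: score merges feature fluorescence read at 667 nm with its signal to noise.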 The settings on record: higher = more signal.
For assay [14], the target named is Carbonic anhydrase 2 (Homo sapiens) (UniProt P00918). Description: compounds binding carbonic anhydrase 2 – biochemical, small-molecule microarray, Alexa647-labelled CAII, profiling panel (AID 1122). The conditions noted are these: CAII-A647 binding fluorescence, higher = more signal.
Assay [15] in a line: COS7 lysate on small-molecule microarray, probe aHis, 635 nm (AID 1123).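 Also: z-score combines 667nm fluorescence intensity with signal-to-noise per printed compound spot.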 The settings on record: COS7 cell lysate, fluorescence, higher = more signal.
A short description of assay [16]: probe aLAP1 signal on lysate-treated microarray – cell lysate, small-molecule microarray, COS7 lysate, primary screen (AID 1124).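 Also: lysate comes from COS7 cells expressing LAP1 and is applied at 0.3 µg/mL; score merges spot fluorescence near 667 nm with signal-to-noise over triplicate slides.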 The settings on record: probe aLAP1, fluorescence, higher = more signal.
The test system of a further assay is Sam68 (KHDRBS1). Description: compounds binding KHDRBS1 protein – biochemical, small-molecule microarray, 635 nm fluorescence, primary screen (AID 1125).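 Also: score merges 667 nm channel intensity with signal to noise over triplicate slides.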 The conditions noted are these: higher = more signal.
Assay [17] deals with Chordin-like protein 2 (CHRDL2). Description: compounds binding chordin-like 2 – biochemical, small-molecule microarray, 635 nm fluorescence, primary screen (AID 1126).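 Also: printed compound slides probed with Chrdl2 protein at 4 µg/mL for 1 h at 4 C; score merges 667 nm emission intensity with signal to noise over three replicate slides.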 The conditions noted are these: fluorescence 635 nm, higher = more signal.
The target in assay [18] is Concanavalin-A (Canavalia ensiformis) (UniProt P02866). Description: compounds binding concanavalin A lectin – biochemical, small-molecule microarray, Alexa647 label, 635 nm, artefact control for SMM control protein annotation, primary screen (AID 1127).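 Also: z combines 667 nm emission intensity with signal-to-noise across three replicate slides.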 The settings on record: ConA-A647 binding fluorescence, higher = more signal.

Each structure is given as a SMILES string. Calls of active or inactive are those of the source.

Chain of Alpha-bungarotoxin (Bungarus multicinctus) (P60615 whole entry, looked up): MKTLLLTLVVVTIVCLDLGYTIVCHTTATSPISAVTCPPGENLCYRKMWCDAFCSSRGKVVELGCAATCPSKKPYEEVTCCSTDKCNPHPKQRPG
Chain of Concanavalin-A (Canavalia ensiformis) (P02866 whole entry, looked up): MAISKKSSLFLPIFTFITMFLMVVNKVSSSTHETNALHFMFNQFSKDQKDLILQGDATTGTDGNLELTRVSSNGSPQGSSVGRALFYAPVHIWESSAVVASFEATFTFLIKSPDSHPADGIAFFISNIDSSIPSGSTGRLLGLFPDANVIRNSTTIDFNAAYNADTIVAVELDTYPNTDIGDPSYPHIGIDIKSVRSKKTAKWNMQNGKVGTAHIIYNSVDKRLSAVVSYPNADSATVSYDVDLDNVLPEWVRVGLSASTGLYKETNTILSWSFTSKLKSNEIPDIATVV
Chain of Left-right determination factor 2 (Homo sapiens) (O00292 whole entry, looked up): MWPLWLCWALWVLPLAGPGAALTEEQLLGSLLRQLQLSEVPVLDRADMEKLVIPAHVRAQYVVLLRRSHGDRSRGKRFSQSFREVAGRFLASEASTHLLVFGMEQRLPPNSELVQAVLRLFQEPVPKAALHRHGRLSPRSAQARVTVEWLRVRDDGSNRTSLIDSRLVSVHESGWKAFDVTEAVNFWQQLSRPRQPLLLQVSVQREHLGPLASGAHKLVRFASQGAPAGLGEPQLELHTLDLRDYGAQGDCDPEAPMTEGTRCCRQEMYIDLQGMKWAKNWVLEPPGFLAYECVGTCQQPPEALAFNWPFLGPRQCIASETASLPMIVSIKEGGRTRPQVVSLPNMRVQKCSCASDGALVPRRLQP
Chain of Albumin (Bos taurus) (P02769 whole entry, looked up): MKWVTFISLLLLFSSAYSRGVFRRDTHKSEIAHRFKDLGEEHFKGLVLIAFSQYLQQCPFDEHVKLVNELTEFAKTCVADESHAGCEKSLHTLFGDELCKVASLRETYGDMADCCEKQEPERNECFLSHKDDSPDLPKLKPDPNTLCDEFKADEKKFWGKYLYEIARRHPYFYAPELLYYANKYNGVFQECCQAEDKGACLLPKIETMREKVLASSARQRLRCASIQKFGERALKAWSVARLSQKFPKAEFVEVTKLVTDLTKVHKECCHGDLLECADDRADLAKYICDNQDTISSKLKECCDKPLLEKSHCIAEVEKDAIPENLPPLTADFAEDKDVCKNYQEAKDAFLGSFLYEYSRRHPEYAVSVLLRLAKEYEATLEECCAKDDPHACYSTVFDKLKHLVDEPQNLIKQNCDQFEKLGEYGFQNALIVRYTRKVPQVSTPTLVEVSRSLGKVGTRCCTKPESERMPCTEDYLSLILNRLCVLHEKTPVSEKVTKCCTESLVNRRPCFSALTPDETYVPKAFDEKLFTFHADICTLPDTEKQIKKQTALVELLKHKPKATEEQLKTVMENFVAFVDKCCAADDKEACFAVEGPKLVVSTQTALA
Chain of Torsin-1A-interacting protein 1 (Homo sapiens) (Q5JTV8 whole entry, looked up): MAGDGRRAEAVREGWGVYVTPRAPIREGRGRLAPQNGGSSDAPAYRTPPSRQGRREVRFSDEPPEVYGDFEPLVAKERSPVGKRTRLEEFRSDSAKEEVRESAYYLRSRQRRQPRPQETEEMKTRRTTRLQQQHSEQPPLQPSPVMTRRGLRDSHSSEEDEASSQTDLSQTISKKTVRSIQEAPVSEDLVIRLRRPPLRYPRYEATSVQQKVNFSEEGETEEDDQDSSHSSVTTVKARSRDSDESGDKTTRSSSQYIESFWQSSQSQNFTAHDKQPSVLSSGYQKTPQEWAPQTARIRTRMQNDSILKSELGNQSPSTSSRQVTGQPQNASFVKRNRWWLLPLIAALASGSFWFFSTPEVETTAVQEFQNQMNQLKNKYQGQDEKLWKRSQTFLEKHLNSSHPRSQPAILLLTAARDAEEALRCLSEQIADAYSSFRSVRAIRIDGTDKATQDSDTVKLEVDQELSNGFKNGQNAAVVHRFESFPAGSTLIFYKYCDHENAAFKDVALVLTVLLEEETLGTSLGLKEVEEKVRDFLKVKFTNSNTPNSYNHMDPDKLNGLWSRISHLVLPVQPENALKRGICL

With `COC(=O)C(CC#Cc1ccc2c(c1)[C@]1(C(=O)N2)[C@H](c2ccccc2OCCO)N2[C@H](c3ccccc3)[C@H](c3ccccc3)OC(=O)[C@H]2[C@@H]1C(=O)O)C(=O)OC`, the composite z-score came out at 1.43 in assay [1]; 0.17 in assay [3]; 1.61 in assay [4]; 0.701 in assay [5]; 0.0597 in [6]; 0.218 in [7]. The composite z-score in [8] was 0.0258; in assay [9] it was 0.967; in [10] it was 1.94; with Albumin (Bos taurus), 0.573; in [12], 0.194; in [13] it was -0.1. The composite z-score in assay [14] came out at 0.367; in assay [15] it was 1.7; in assay [16], 0.375; with Sam68 (KHDRBS1) it was 1.3; in assay [17], 0.132; in [18] it was 1.09. Also, the z-score in [2] was -0.567. Besides, the composite Z-score in [11] is 0.0066 (inactive).

For `CCCCN1CC=CC23O[C@@H]4C=CCOC(=O)[C@@H]4[C@H]2C(=O)N(CCCCCCO)[C@@H]3C1=O` (stereo not given in full), the composite z-score is -0.477 in assay [1]; -1.18 in assay [3]; -1.01 in assay [4]; 0.224 in assay [5]; -0.203 in assay [6]; -0.138 in assay [7]. The composite z-score in [8] is 0.193; in assay [9], 1.41; in [10] it was -1.35; with Albumin (Bos taurus), -0.469; in [12] it was -0.182; in assay [13], -0.187. Also, the composite z-score is 0.95 in assay [14]; -0.275 in assay [15]; 0.456 in assay [16]; -0.821 in the assay with Sam68 (KHDRBS1); -1.83 in assay [17]; -1.24 in [18]. For the same molecule, the z-score in assay [2] was -0.672. Further, the composite Z-score in assay [11] is 0.998 (inactive).

As for `CC(C)[Si](C#CCCCC#N)(O[C@H](c1ccccc1)c1cn(Cc2cccc(Cl)c2)nn1)C(C)C`, the composite z-score was 1.31 in assay [1]; 0.634 in [3]; -0.412 in [4]; -0.745 in [5]; -0.0977 in assay [6]; -0.0553 in assay [7]. Moreover, the composite z-score in [8] was -0.467; in assay [9], 0.423; in assay [10], -0.0534; in the assay with Albumin (Bos taurus), 0.588; in [12] it was 0.0871; in [13], -0.11. For the same molecule, the composite z-score in assay [14] is 0.442; in [15], 0.79; in [16] it was -0.192; in the assay on Sam68 (KHDRBS1), 1.3; in assay [17] it was 0.841; in assay [18] it was 0.0848. In addition, the z-score in assay [2] is -1.7. The composite Z-score in assay [11] was 1.02 (inactive).

Turning to `C=CC[C@]1(C(=O)N2CCOCC2)N=C(c2ccc(OCCCO)cc2)O[C@H]1c1ccccc1N=[N+]=[N-]`, the composite z-score came to 1.47 in [1]; 0.258 in [3]; 1.47 in assay [4]; 0.667 in [5]; 0.0839 in assay [6]; 0.308 in assay [7]. Moreover, the composite z-score in assay [8] was 1.76; in assay [9], 1.9; in [10], 0.92; with Albumin (Bos taurus), 0.561; in assay [12], 0.298; in assay [13] it was -0.0896. Also, the composite z-score is 0.751 in assay [14]; 2.77 in assay [15]; 0.647 in [16]; 1.29 in the assay with Sam68 (KHDRBS1); -0.521 in assay [17]; 1.09 in assay [18]. This molecule had a z-score in assay [2] of -1.43. Also, the composite Z-score in [11] is 0.193 (inactive).

As for `COc1ccccc1CN1C(=O)c2ccccc2[C@@H](C(=O)NCc2ccccc2)[C@@H]1c1ccc(CO)cc1`, the composite z-score was 0.841 in assay [1]; 0.0458 in assay [3]; -0.473 in assay [4]; -0.181 in assay [5]; -0.124 in assay [6]; -0.374 in assay [7]. The composite z-score is -0.416 in assay [8]; 0.404 in assay [9]; 1.78 in assay [10]; 0.431 with Albumin (Bos taurus); -0.293 in [12]; -0.0984 in [13]. The composite z-score is 0.544 in [14]; 1.15 in assay [15]; 1.54 in [16]; 1.09 in the assay with Sam68 (KHDRBS1); -0.353 in [17]; 0.305 in assay [18]. Besides, the z-score in assay [2] was -1.01. Also, the composite Z-score in [11] was -0.549 (inactive).

Take `C=CC1c2cc(O)c(OC)cc2CCN1Cc1cccc(OC(F)(F)F)c1` (stereo not given): the composite z-score in [1] is 0.625; in assay [3] it was -0.154; in assay [4], 0.667; in [5] it was -0.566; in [6], -0.175; in assay [7], -0.0146. Besides, the composite z-score in assay [8] is -0.483; in assay [9], 0.828; in assay [10], 0.39; with Albumin (Bos taurus) it was 0.971; in assay [12], -0.0596; in [13] it was -0.16. Moreover, the composite z-score was determined as 0.893 in assay [14]; 3.33 in assay [15]; 0.754 in assay [16]; 0.909 with Sam68 (KHDRBS1); 0.44 in assay [17]; 0.462 in [18]. For the same molecule, the z-score in assay [2] was -1.79. Besides, the composite Z-score in assay [11] was 0.625 (inactive).
